The record followed here is PubChem BioAssay (NCATS).

The nature of assay [1]: Cellular Toxicity (caspase-3) Mesangial (AID 660).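 Note: cells exposed to compound for 16 h before the caspase read.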 As to conditions: mesangial cells, normalized: DMSO 0%, 100 µM tamoxifen 100%; at 91.7 µM (top of the series). In a few lines:
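Human renal glomerular mesangial cells (1000/well) were treated with compounds for 16 h at 37 °C in complete medium, then caspase 3/7 activity was read by Caspase-Glo luminescence. Data were normalized to DMSO and 100 uM tamoxifen; AC50 from Hill fits.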

Assay [2] is described as follows: Cellular Toxicity (caspase-3) SK-N-SH (AID 661).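 Note: 0% = DMSO basal and 100% = 10 µM staurosporine.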 In a few lines:
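SK-N-SH human neuroblastoma cells (1500/well) were treated with compounds for 16 hr at 37 °C in complete medium; caspase 3/7 activity was read by Caspase-Glo luminescence. AC50 came from Hill fits of data normalized to DMSO and 10 uM staurosporine.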

Assay [3] can be described thus: Cellular Toxicity (caspase-3) H-4-II-E (AID 663).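 Note: cells exposed to compound for 16 hr before readout.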 The settings on record: H-4-II-E rat hepatoma, scaled: DMSO 0%, 100 µM tamoxifen 100%; at 92.2 µM (top of the series). A digest of the protocol:
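Apoptosis induction is scored as increased luminescence from caspase 3/7 substrate cleavage in rat hepatoma H-4-II-E cells exposed to compound for 16 hr. Activity is scaled between DMSO and 100 uM tamoxifen.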

The nature of assay [4]: Cellular Toxicity (caspase-3) Hek293 (AID 664).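 Note: cells exposed to compound for 16 h at 37 °C before readout.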 The settings on record: HEK293 caspase-3 activation, DMSO = 0%, 100 µM tamoxifen = 100%; at 92.2 µM (top of the series). In a few lines: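 HEK293 cells were exposed to compounds in complete medium for 16 hr at 37 °C, then caspase-3/7 activity was read by Caspase-Glo 3/7 luminescence after 20 min at room temperature. Data normalized to DMSO and 100 uM tamoxifen; AC50 from Hill fits.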

Assay [5] is described as follows: Cellular Toxicity (caspase-3) N2a (AID 665).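 Note: compound exposure lasted 16 h at 37 °C before readout.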 A digest of the protocol: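 Mouse N2a neuroblastoma cells (1500/well) were treated with compounds for 16 h at 37 °C, then caspase-3/7 activity was read by Caspase-Glo luminescence after 1 h at room temperature. Data were normalized to DMSO and 10 uM staurosporine; AC50 from Hill fits.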
Assay [6] in a line: Cellular Toxicity (caspase-3) Renal Proximal Tubule (AID 667).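 Note: cells exposed to compound for 16 hours at 37 °C before detection; 0% = DMSO basal and 100% = 10 µM staurosporine.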 As to conditions: Potency: caspase-3 activation. A digest of the protocol:
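In qHTS format, rat primary proximal tubule cells seeded at 1000 per well are exposed to compounds for 16 hours at 37 °C. An increase in Caspase-Glo 3/7 luminescence indicates caspase activation.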

Assay [7] concerns the target Cytochrome P450 3A4 (Homo sapiens) (UniProt P08684). The assay can be described thus: qHTS Assay for Inhibitors and Substrates of Cytochrome P450 3A4 (AID 884). Note: nearly all actives have a fitted effect of over 50% in size. Note: potency is the fitted concentration of half-maximal effect. In a few lines:
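20 nM human CYP3A4 with 25 uM Luciferin-PPXE (at KM) in 200 mM KPO4, preincubated 10 min with compound; NADPH regeneration started a 60 min RT reaction. Luciferin detected by luminescence, normalized to 57 uM ketoconazole as full inhibition.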
(In general: Quantitative high-throughput screening tests each substance at several concentrations.)

The nature of assay [8]: Cell Viability - LYMP2-001 (AID 921).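 Note: 0% = DMSO only and full inhibition = tetraoctylammonium bromide control wells; nearly all actives have a fitted effect of over 70% in size.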 In a few lines:
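qHTS, 1536-well; lymphoblastoid cells, 24 hr compound, 37 C; ATP by CellTiter-Glo, 30 min RT; luminescence; Hill-fit AC50.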

Assay [9] is described as follows: MultiTox-Fluor Cytotoxicity Assay - LYMP1-001 - Dead Cells (AID 946). In a few lines:
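Seed 2500 LYMP1-001 cells/well, incubate 5 hr at 37 C; add compound, 16 hr at 37 C; add MultiTox-Fluor reagent, 60 min RT; read dead-cell fluorescence Ex/Em=485/520. Normalize to DMSO and 15 uM tetraoctylammonium bromide.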

Assay [10] is described as follows: MultiTox-Fluor Cytotoxicity Assay - LYMP1-001 - Live Cells (AID 947).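 Note: 0% = DMSO only and full inhibition = tetraoctylammonium bromide control.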
Assay [11] can be described thus: Cell Viability - LYMP1-002 - Assay at 16 hr (AID 948).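 Note: 0% = DMSO alone and full effect = 92 µM tetraoctylammonium bromide.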 A digest of the protocol: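 Acute cytotoxicity is scored as a concentration-dependent fall in intracellular ATP in a human lymphoblastoid line (LYMP1-002) after 16 hr compound exposure at 37 C, measured by luciferase luminescence.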
Assay [12] in a line: MultiTox-Fluor Cytotoxicity Assay - LYMP1-002 - Live Cells (AID 955). Note: % is set by controls: 0 for no effect and ±100 for the full control effect. A digest of the protocol:
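Human lymphoblastoid LYMP1-002 cells, 2500/well in complete medium, rested 5 hr at 37 C, then exposed to compounds for 16 hr at 37 C. Live-cell protease cleavage of GF-AFC read by fluorescence (Ex/Em 405/510) after 60 min at room temperature; AC50 from Hill fits.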

Assay [13] is described as follows: MultiTox-Fluor Cytotoxicity Assay - LYMP1-002 - Dead Cells (AID 960). Note: nearly all actives have a fitted effect of over 60% in size. A digest of the protocol:
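Human lymphoblastoid cells (LYMP1-002), 2500/well in complete medium, were exposed to compounds for 16 hr at 37 C. Dead-cell protease activity was read as bis-AAF-R110 fluorescence (Ex/Em 485/520), normalized to DMSO and 15 uM tetraoctylammonium bromide; AC50 from Hill fits.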

Assay [14] is described as follows: MultiTox-Fluor Cytotoxicity Assay - LYMP1-003 - Dead Cells (AID 961). Note: nearly all actives have a fitted effect of over 70% in size. A digest of the protocol:
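LYMP1-003 lymphoblastoid, 2500 cells/well, 5 hr settle then 16 hr cpd at 37 C; MultiTox-Fluor reagent 60 min RT; Ex/Em 485/520 dead-cell signal; norm. DMSO = 0%, 15 uM tetraoctylammonium bromide = 100%; Hill AC50.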

Assay [15] in a line: Cell Viability - LYMP1-003 - Assay at 24 hr (AID 963).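 Note: plate controls were DMSO only for no effect and tetraoctylammonium bromide positive control for full effect.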 In a few lines: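 Human lymphoblastoid LYMP1-003 cells (2500/well) were rested 5 hr at 37 C, then exposed to compounds in complete medium for 24 hr at 37 C. Cellular ATP was quantified by CellTiter-Glo luminescence, and AC50 values came from Hill fits of concentration-response data.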
Assay [16] is described as follows: Cell Viability - LYMP2-003 (AID 965).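 Note: cells exposed to compounds for 24 h before reading; 0% = DMSO only and full effect = 92 µM tetraoctylammonium bromide; nearly all actives have a fitted effect of over 50% in size.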 In a few lines: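 Acute cytotoxicity is scored as a concentration-dependent drop in intracellular ATP, measured by luciferase luminescence in human lymphoblastoid cells treated for 24 hours at 37 C. AC50 values derive from Hill-equation modelling.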
Assay [17] can be described thus: MultiTox-Fluor Cytotoxicity Assay - LYMP1-003 - Live Cells (AID 962).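 Note: 0% = DMSO only and full loss = 92 µM tetraoctylammonium bromide; cytotoxic hits lower the live-cell protease signal.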 A digest of the protocol:
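LYMP1-003 human lymphoblastoid cells (2500/well) in complete medium were preincubated 5 hr at 37 C, then exposed to compounds for 16 hr at 37 C. Live-cell protease cleavage of GF-AFC read by fluorescence (Ex/Em 405/510); AC50 from Hill fits.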

The nature of assay [18]: Cell Viability - LYMP1-003 - Assay at 40 hr (AID 964). Note: % is set by controls: 0 for no effect and ±100 for the full control effect; nearly all actives have a fitted effect of over 60% in size. In a few lines:
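Human lymphoblastoid LYMP1-003 cells, 2500/well in complete medium, rested 5 hr at 37 C, then exposed to compounds for 40 hr at 37 C. Viability read as intracellular ATP by CellTiter-Glo luminescence; AC50 from Hill fits of concentration-response data.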

Assay [19] in a line: Cellular Toxicity (caspase-3) NIH 3T3 (AID 666).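 Note: caspase signal read after 16 h compound exposure; 0% = DMSO basal and 100% = 100 µM tamoxifen stimulation.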 A digest of the protocol:
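Mouse NIH 3T3 fibroblasts (1000 cells/well) were treated with compound for 16 hr at 37°C in complete medium; caspase-3/7 activity was read by Caspase-Glo luminescence. Normalized to DMSO and 100 uM tamoxifen; AC50 from Hill fits.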

For assay [20], the target named is Cytochrome P450 3A4 (Homo sapiens) (UniProt P08684). The assay can be described thus: qHTS Assay for Activators of Cytochrome P450 3A4 (AID 885). Note: nearly all actives have a fitted effect of over 65% in size. A digest of the protocol: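 Steps: enzyme/substrate mix dispensed; compound added, 10 min RT; NADPH regeneration solution added, 60 min RT; luciferin detection buffer stops reaction; 20 min later luminescence measured.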
Sequence of Cytochrome P450 3A4 (Homo sapiens) (P08684 whole entry, looked up): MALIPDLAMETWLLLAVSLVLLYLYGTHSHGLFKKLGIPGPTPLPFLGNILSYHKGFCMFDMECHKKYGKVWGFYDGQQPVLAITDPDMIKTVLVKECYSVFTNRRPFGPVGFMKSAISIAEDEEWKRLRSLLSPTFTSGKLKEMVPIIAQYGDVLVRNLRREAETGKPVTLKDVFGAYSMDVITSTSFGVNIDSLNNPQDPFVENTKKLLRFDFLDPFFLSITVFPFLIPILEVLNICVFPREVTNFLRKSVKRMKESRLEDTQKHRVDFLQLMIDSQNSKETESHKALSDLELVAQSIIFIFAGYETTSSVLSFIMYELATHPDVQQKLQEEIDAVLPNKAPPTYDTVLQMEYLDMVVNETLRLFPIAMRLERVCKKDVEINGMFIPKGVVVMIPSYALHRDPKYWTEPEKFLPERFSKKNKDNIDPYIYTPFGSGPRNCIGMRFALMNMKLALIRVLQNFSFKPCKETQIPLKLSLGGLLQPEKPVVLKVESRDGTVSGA

Values without a mark were called inactive. Inconclusive results are not listed. Calls of active or inactive are those of the source. Calls come from the whole dose curve; as a rule, active = well fitted curve in the direction sought with a large enough effect; inconclusive = small, poorly fitted or top-dose-only effect, or another doubt; inactive = no such curve, though single readings can be large; an effect the other way counts as inactive or inconclusive.

As to `C=CCCCC`, the caspase-3 activation in assay [1] was -0.265%; in assay [3] it was 0.498%; in assay [4], 1.21%. For the same molecule, the molecule was classed as inactive in [2], in assay [5], in assay [9], in assay [10], in assay [11] and in [12]. For the same molecule, the result in assay [13] was inactive. Also, the Potency entry in assay [6], in assay [7], in [8], in assay [14], in [15] and in assay [16] was “inactive” in each case.

For `Cc1ccc(N(C)C)cc1`, the results for the caspase-3 activation in [1], in assay [3] and in [4] were 0.102%, -1.01% and -0.882%, respectively. Moreover, the molecule was classed as inactive in [2], in assay [5], in assay [9], in assay [10], in assay [11] and in assay [12]. For the same molecule, the result in [13] was inactive. For the same molecule, the Potency result in assay [6], in assay [7], in [8], in assay [14], in [17] and in assay [15] was “inactive” throughout. Besides, the Potency result in assay [18] and in assay [16] was “inactive” in each case.

On to `O=C(O)/C=C/C(=O)O`, for which the caspase-3 activation was -0.622% in [1], 1.4% in assay [3] and -1.62% in assay [4]. The molecule was classed as inactive in assay [2], in assay [5], in assay [9] and in assay [11]. Moreover, the Potency result in assay [6], in assay [7], in [8], in assay [14], in assay [17] and in assay [15] was “inactive” each time. Further, the Potency result in [18] and in assay [16] was “inactive” throughout.

As to `COc1ccc(N=[N+]([O-])c2ccc(OC)cc2)cc1`, the caspase-3 activation is -3.45% in assay [1], -3.45% in [3] and -8.4% in [4]. In addition, the molecule was called inactive in assay [2], in [5], in assay [9] and in [11]. For the same molecule, the Potency entry in assay [6], in [7], in assay [8], in [15], in assay [18] and in assay [16] was “inactive” in each case.

For the molecule `CN(C)CCCCl`, the caspase-3 activation in [1] is -0.558%; in [3] it was 0.431%; in [4] it was -0.527%. Besides, the outcome in assay [5], in [19], in assay [9], in [11], in [12] and in assay [13] was inactive. The Potency result in [6], in assay [7], in assay [8], in [14], in [15] and in assay [18] was “inactive” in each case. In addition, in [16], the Potency entry is “inactive”.

As to `Cc1ccc2c(c1[N+](=O)[O-])C(=O)c1ccccc1C2=O`, the caspase-3 activation in assay [1] is -0.888%; in assay [3] it was -1.7%; in assay [4] it was -1.55%. Besides, the molecule was classed as inactive in assay [5], in assay [20], in [9], in [11], in assay [12] and in [13]. Further, the Potency result in [6], in assay [8], in assay [14], in assay [15] and in [16] was “inactive” throughout. In addition, in [7], the Potency is 12.6 µM (active).

Take `Cc1ccc(C)o1`: the values for the caspase-3 activation in assay [1], in assay [3] and in assay [4] were -0.182%, -0.53% and 0.32%, respectively. The result in assay [5], in [19], in [10], in [11], in assay [12] and in [13] was inactive. For the same molecule, the Potency entry in assay [6], in assay [7], in [8], in assay [17], in [15] and in assay [18] was “inactive” in each case. Further, in [16], the Potency result was “inactive”.

In the case of `Cc1ccccc1Br`, the caspase-3 activation in assay [1] was -0.877%; in assay [3], 0.309%; in assay [4], -0.786%. The call in [5], in assay [19], in [9], in assay [10], in [11] and in assay [12] was inactive. Moreover, the Potency entry in [6], in [7], in [8], in [14], in assay [17] and in assay [15] was “inactive” throughout. Further, the Potency entry in [18] and in assay [16] was “inactive” throughout.
